# Measured values published in ChEMBL document CHEMBL1961873, “Compounds: GSK PKIS; Assays: Nanosyn kinase panel” (2012).
# Experiments:
# [1] = biological target: T1, Tyrosine-protein kinase receptor TYRO3 (Homo sapiens) (UniProt Q06418); settings: at 1 µM
# T1 sequence (whole entry): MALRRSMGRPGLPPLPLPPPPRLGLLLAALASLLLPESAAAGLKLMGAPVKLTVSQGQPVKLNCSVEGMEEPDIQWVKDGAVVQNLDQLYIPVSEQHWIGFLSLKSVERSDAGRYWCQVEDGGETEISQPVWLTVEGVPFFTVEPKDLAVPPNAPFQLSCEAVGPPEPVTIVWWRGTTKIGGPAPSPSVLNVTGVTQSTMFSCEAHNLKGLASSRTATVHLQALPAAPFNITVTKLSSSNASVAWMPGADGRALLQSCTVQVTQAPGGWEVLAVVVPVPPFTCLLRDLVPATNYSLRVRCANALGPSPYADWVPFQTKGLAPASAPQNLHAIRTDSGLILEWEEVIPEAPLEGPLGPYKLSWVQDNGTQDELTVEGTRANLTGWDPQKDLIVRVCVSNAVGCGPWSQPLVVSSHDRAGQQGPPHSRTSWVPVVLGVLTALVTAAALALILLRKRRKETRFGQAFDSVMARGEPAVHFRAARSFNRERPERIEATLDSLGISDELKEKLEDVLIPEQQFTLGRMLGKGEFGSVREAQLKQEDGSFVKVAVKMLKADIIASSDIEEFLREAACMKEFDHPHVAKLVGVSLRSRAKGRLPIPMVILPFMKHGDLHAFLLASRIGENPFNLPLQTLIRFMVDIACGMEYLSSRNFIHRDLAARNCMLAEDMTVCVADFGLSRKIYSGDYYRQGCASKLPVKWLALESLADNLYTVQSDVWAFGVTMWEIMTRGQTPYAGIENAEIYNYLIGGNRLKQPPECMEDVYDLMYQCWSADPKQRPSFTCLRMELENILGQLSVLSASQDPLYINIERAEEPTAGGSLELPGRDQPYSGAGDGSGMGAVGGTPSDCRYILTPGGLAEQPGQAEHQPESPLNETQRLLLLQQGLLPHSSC
# [2] = biological target: Tyrosine-protein kinase Yes (Homo sapiens) (UniProt P07947); settings: at 0.1 µM
# Sequence of Tyrosine-protein kinase Yes (Homo sapiens) (P07947 2-543 limits assumed): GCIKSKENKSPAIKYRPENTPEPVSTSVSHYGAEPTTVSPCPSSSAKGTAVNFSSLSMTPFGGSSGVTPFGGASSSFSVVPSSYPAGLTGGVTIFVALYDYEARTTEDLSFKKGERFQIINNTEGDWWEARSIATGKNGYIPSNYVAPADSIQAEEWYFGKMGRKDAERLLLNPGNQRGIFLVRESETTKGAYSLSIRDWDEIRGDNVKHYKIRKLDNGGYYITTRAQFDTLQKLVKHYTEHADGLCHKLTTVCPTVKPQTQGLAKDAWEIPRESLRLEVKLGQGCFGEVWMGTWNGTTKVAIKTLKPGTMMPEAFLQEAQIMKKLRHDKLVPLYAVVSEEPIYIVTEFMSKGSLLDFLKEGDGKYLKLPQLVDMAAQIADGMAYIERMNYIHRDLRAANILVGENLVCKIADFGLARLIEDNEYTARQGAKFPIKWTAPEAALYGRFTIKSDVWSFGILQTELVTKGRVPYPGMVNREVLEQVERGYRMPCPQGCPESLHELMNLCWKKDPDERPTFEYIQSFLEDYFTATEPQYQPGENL
# [3] = biological target: Tyrosine-protein kinase Yes (Homo sapiens) (UniProt P07947); settings: at 1 µM
# [4] = biological target: T2, Tyrosine-protein kinase ZAP-70 (Homo sapiens) (UniProt P43403); settings: at 0.1 µM
# T2 sequence (whole entry): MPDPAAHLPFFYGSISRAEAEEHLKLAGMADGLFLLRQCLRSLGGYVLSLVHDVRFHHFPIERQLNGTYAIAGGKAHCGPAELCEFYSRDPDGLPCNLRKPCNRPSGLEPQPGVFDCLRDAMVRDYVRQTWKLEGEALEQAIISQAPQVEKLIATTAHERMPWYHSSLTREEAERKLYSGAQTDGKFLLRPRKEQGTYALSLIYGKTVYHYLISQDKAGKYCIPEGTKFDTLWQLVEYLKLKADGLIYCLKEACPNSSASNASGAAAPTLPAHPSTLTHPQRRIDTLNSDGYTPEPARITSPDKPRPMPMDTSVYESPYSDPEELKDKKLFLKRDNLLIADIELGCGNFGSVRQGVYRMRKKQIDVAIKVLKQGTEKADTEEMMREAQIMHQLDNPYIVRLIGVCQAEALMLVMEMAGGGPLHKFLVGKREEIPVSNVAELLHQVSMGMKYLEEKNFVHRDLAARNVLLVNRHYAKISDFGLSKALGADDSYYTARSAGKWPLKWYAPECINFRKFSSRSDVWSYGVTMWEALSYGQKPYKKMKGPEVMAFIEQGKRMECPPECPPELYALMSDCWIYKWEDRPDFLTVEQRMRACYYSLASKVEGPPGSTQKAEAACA
# [5] = biological target: T2, Tyrosine-protein kinase ZAP-70 (Homo sapiens); settings: at 1 µM
# [6] = biological target: Serine/threonine-protein kinase B-raf (Homo sapiens) (UniProt P15056); settings: at 0.1 µM
# Sequence of Serine/threonine-protein kinase B-raf (Homo sapiens) (P15056 whole entry): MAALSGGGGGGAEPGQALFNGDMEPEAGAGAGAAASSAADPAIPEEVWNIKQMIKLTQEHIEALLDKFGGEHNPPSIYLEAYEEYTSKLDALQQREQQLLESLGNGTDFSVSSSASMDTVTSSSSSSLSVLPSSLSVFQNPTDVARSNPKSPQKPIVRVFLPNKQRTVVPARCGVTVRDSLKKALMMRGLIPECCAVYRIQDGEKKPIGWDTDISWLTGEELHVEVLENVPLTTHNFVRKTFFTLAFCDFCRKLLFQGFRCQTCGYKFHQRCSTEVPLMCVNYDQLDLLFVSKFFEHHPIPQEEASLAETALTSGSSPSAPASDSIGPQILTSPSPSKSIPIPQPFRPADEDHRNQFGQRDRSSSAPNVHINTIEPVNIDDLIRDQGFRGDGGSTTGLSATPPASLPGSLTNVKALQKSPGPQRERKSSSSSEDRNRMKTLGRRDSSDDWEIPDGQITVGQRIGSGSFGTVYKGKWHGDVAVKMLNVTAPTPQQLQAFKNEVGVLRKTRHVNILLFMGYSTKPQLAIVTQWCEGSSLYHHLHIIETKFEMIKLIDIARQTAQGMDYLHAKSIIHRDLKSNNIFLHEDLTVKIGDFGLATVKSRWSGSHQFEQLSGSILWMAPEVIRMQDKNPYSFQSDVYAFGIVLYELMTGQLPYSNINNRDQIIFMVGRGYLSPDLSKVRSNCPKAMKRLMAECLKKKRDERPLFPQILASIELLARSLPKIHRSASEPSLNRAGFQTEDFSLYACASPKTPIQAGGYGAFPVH
# [7] = biological target: Serine/threonine-protein kinase B-raf (Homo sapiens) (UniProt P15056); settings: at 1 µM
# [8] = tested on: Serine/threonine-protein kinase B-raf (Homo sapiens), P15056 [V600E]; settings: at 0.1 µM
# Sequence of Serine/threonine-protein kinase B-raf (Homo sapiens), P15056 [V600E] (P15056 whole entry V600E): as the sequence (P15056 whole entry) above, with V600E counted along it
# [9] = tested on: Serine/threonine-protein kinase B-raf (Homo sapiens), P15056 [V600E]; settings: at 1 µM
# [10] = biological target: RAF proto-oncogene serine/threonine-protein kinase (Homo sapiens) (UniProt P04049); settings: at 0.1 µM
# Sequence of RAF proto-oncogene serine/threonine-protein kinase (Homo sapiens) (P04049 whole entry): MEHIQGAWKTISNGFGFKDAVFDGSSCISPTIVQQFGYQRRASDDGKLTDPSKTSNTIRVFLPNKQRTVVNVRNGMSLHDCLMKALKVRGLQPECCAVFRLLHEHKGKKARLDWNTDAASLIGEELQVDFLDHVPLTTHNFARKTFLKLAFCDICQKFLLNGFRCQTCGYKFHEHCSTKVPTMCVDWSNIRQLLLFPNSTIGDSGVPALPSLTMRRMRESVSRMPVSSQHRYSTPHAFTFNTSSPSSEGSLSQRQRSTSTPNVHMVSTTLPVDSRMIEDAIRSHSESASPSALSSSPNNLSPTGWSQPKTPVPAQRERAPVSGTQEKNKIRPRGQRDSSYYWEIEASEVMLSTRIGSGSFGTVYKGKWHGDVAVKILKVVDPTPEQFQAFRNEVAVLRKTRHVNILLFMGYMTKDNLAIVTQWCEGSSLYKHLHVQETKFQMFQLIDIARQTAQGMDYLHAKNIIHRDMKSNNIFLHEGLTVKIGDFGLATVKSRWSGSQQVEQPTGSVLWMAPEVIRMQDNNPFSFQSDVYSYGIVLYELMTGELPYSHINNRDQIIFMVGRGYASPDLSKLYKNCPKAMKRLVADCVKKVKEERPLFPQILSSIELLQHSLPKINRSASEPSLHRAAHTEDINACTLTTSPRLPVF
# [11] = biological target: RAF proto-oncogene serine/threonine-protein kinase (Homo sapiens) (UniProt P04049); settings: at 1 µM
# [12] = biological target: T3, Interleukin-1 receptor-associated kinase 4 (Homo sapiens) (UniProt Q9NWZ3); settings: at 0.1 µM
# T3 sequence (whole entry): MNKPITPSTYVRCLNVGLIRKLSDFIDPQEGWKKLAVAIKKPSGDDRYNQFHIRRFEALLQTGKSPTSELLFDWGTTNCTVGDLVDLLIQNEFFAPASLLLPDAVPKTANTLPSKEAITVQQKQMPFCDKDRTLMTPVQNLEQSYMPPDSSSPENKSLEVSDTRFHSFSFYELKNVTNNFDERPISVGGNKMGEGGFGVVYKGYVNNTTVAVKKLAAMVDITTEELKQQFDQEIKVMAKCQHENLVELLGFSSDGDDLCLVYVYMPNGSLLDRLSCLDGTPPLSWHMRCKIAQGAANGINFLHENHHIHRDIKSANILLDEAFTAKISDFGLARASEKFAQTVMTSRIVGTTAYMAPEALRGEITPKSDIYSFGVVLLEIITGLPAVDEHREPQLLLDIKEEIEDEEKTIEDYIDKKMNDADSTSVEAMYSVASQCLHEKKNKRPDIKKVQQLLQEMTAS
# [13] = biological target: T3, Interleukin-1 receptor-associated kinase 4 (Homo sapiens); settings: at 1 µM
# [14] = biological target: Leucine-rich repeat serine/threonine-protein kinase 2 (Homo sapiens) (UniProt Q5S007); settings: at 0.1 µM
# Sequence of Leucine-rich repeat serine/threonine-protein kinase 2 (Homo sapiens) (Q5S007 whole entry): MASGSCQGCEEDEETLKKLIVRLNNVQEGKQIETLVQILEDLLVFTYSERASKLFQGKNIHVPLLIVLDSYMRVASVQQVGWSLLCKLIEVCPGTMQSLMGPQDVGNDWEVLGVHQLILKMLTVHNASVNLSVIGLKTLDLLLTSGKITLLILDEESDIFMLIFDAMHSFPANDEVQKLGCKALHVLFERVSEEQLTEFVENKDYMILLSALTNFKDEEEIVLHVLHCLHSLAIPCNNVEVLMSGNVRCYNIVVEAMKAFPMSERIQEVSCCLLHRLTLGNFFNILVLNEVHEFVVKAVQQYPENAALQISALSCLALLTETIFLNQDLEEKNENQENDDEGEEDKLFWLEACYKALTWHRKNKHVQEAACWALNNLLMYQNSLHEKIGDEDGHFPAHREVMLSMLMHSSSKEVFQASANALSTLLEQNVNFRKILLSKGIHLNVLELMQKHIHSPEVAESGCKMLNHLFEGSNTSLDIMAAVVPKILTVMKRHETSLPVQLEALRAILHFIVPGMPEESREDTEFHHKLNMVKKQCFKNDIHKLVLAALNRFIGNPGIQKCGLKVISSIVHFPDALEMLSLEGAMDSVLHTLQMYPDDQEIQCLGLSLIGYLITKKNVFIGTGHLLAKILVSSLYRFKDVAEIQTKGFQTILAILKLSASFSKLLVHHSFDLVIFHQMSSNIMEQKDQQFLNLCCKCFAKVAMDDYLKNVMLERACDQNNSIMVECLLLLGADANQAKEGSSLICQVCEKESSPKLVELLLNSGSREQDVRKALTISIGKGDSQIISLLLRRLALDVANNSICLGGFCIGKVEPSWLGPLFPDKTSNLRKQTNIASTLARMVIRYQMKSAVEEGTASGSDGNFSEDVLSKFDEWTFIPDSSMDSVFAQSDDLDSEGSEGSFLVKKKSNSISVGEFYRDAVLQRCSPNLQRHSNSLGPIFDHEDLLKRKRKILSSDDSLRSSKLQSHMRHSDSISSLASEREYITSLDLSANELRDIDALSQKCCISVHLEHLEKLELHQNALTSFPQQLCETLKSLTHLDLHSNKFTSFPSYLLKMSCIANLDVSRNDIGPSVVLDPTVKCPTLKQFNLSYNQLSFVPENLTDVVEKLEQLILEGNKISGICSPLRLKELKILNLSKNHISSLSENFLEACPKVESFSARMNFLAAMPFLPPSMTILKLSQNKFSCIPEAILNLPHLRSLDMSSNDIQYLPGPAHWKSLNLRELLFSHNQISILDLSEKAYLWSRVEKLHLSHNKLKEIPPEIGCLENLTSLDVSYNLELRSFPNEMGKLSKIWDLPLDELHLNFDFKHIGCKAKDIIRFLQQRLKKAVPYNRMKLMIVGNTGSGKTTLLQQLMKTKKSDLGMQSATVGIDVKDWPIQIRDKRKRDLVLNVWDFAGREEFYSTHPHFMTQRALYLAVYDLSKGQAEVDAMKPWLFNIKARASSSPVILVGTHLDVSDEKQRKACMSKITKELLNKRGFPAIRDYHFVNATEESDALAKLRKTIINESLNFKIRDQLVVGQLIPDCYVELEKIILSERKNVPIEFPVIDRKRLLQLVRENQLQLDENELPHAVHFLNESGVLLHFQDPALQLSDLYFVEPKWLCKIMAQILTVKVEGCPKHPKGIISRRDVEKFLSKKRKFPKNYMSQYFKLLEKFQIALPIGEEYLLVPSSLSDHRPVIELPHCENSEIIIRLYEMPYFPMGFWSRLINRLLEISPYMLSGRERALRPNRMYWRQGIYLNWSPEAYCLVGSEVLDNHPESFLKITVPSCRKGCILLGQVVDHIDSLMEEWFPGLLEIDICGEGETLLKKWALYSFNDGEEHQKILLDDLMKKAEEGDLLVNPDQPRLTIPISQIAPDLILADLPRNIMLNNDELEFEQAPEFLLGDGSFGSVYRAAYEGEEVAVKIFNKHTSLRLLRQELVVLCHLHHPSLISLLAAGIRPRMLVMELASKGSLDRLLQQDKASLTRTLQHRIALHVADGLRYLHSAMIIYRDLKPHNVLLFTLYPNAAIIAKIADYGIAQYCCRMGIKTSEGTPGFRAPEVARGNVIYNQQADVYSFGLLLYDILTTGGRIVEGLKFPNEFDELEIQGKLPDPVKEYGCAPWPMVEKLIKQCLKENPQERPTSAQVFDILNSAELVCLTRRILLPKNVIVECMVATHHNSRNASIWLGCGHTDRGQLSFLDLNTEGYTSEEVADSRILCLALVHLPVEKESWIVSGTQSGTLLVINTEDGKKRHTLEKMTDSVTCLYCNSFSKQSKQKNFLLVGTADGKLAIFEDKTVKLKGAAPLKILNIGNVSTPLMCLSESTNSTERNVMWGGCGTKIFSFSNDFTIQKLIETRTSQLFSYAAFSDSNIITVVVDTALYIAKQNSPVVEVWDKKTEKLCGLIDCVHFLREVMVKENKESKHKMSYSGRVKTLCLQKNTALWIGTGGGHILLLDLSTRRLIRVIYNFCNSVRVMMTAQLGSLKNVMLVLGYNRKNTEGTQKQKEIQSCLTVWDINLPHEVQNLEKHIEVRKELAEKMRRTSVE
# [15] = biological target: Leucine-rich repeat serine/threonine-protein kinase 2 (Homo sapiens) (UniProt Q5S007); settings: at 1 µM
# [16] = tested on: Leucine-rich repeat serine/threonine-protein kinase 2 (Homo sapiens), Q5S007 [G2019S]; settings: at 0.1 µM
# Sequence of Leucine-rich repeat serine/threonine-protein kinase 2 (Homo sapiens), Q5S007 [G2019S] (Q5S007 whole entry G2019S): as the sequence (Q5S007 whole entry) above, with G2019S counted along it
# [17] = tested on: Leucine-rich repeat serine/threonine-protein kinase 2 (Homo sapiens), Q5S007 [G2019S]; settings: at 1 µM
SMILES,inhibition [1] [%],inhibition [2] [%],inhibition [3] [%],inhibition [4] [%],inhibition [5] [%],inhibition [6] [%],inhibition [7] [%],inhibition [8] [%],inhibition [9] [%],inhibition [10] [%],inhibition [11] [%],inhibition [12] [%],inhibition [13] [%],inhibition [14] [%],inhibition [15] [%],inhibition [16] [%],inhibition [17] [%]
COc1cccc(-n2ncc3c(N/N=C/c4ccc(S(C)(=O)=O)cc4)ncnc32)c1,22.4,31.9,57.4,-3.44,1.31,7.5,16.4,8.25,20.2,-3.03,-5.96,-3.29,1.12,-1.93,-1.56,2.72,6.75
Cc1ccc(Nc2ccnc(Nc3cccc(C(N)=O)c3)n2)cc1O,55,33.5,78.5,-1.9,6.83,6.53,10.4,5.95,8.26,6.98,4.38,-2.94,6.55,0.74,9.44,2.08,26.1
CCn1c(-c2nonc2N)nc2ccc(F)cc21,5.61,4.26,8.39,3.33,2.76,8.45,7.77,9.84,7.05,-0.53,0.22,1.39,2.93,4.04,8.92,4.92,4.42
COC(=O)c1ccc2c(c1)C(=Cc1cc(Br)c(O)c(Br)c1)C(=O)N2,12.4,0.08,12.2,3.31,5.41,9.11,19.7,7.27,18.2,3.01,42,1.11,2.79,29.1,88.5,58.3,91.7
CS(=O)(=O)CCNCc1nc(-c2ccc3ncnc(Nc4ccc(OCc5cccc(C(F)(F)F)c5)cc4)c3c2)cs1,1.66,1.94,3.56,1.5,0.78,1.81,2.12,2.15,-0.18,0.97,-1.38,0.78,1.16,1.09,6.41,3.12,5.01
COc1cc(/C=N/Nc2ncnc3c2cnn3C(C)C)ccc1O,25.9,11.9,50.8,1.87,4.45,2.16,2.26,2.21,1.64,9.62,1.93,1.12,2.71,2.81,7.64,4.77,19.1
OCc1ccc(-c2nc(-c3ccccn3)c(-c3ccc4c(c3)OCO4)[nH]2)cc1,1.02,1.58,-0.01,1.4,0.81,5.65,7.13,6.24,7.48,-1.74,-7.97,-4.02,2.42,4.19,6.97,5.62,9.65
